According to PubChem BioAssay AID720504 (National Center for Advancing Translational Sciences (NCATS), 2013):
In all, about 360,000 compounds went through this assay and about 10,000 (2.8%) were called active. Another 4% or so got no clear call; they are omitted. The entries come from a sample that favours actives as a whole. Unmarked numbers belong to inactive results. Calls come from the whole dose curve; as a rule, active = well fitted inhibition curve with a large enough effect; inconclusive = small, poorly fitted or top-dose-only effect; inactive = flat fitted curve, though single readings scatter.

Target: Serine/threonine-protein kinase PLK1 (Homo sapiens) (UniProt P53350)
Sequence (P53350 whole entry, looked up, the tested form may be a part): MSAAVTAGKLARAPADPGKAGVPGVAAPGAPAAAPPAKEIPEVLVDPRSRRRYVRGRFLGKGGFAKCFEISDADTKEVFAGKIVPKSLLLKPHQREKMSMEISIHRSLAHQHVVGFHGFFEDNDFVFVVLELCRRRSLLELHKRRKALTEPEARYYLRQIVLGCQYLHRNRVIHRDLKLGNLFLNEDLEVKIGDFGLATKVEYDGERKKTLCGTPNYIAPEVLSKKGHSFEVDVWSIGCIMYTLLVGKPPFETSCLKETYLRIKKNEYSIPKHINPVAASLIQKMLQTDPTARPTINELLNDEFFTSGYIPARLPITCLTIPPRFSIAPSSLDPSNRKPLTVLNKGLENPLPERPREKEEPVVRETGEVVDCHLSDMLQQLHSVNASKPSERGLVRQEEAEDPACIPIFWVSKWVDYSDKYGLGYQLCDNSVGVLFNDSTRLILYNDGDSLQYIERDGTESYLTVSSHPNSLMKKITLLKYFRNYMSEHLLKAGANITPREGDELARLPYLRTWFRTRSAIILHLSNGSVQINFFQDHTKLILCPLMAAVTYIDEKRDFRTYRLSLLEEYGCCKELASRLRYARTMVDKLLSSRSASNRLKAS
Experiment: qHTS for Inhibitors of PLK1-PDB (polo-like kinase 1 - polo-box domain): Primary Screen; note: nearly all actives have a fitted effect of over 65% in size; for max response, negative = inhibition: series mostly up to about 57 µM
Conditions: Plk1 PBD binding of FITC phosphopeptide, fluorescence polarization
% is set by controls: 0 for no effect and ±100 for the full control effect; potency is the fitted concentration of half-maximal effect.

| Structure (SMILES) | max response, negative = inhibition [%] | Potency |
| --- | --- | --- |
| O=C(Nc1ccccc1)c1nnsc1S(=O)(=O)c1ccc(Cl)cc1 | – | 4.74 µM (active) |
| COc1ccc(S(=O)(=O)N2CCC(C(=O)NCCC(=O)Nc3ccccc3OC)CC2)cc1 | 2.5 | – |
| Cc1ccc(C(=O)N/C(=C\c2ccc(F)cc2)C(=O)NCCN2CCOCC2)cc1 | -16.1 | – |
| O=C1NC(O)CCN1C1CC(O)C(CO)O1 (configuration not stated) | -1.57 | – |
| COCCNC(=O)C1CCCN(Cc2ccccc2Cl)CC1 (configuration not stated) | -4.77 | – |
| O=[N+]([O-])c1ccc(CN2CC(N3CC=CC3)CS2(=O)=O)cc1 (configuration not stated) | -4.83 | – |
| CCc1ccccc1NC(=O)CN1CCN(C(=O)c2cc(C3CC3)nn2-c2ccccc2)CC1 | 7.48 | – |
| COc1cccc2cc(-c3cc(=O)oc4cc(C)c(O)cc34)oc12 | -14.5 | – |
| CC(C)(C)C(=O)c1cnc(Nc2ccccc2)s1 | -4.38 | – |
| COc1ccc(-c2nnc(-c3ccc4ccccc4c3)o2)cc1 | -4.59 | – |
| CCn1c(CC(=O)Nc2ccc(C)cc2)nnc1SCC(=O)Nc1nc(C)cs1 | – | 26.7 µM (active) |
| C[C@H]1COc2cc(N3CCSCC3)ccc2S(=O)(=O)N1 | -1.34 | – |
| O=C(Cn1cnc2ccccc2c1=O)Nc1cccc(S(=O)(=O)N2CCCCC2)c1 | – | 26.7 µM (active) |
| O=C(Nc1nc(-c2ccncc2)cs1)C1COc2ccccc2O1 (configuration not stated) | – | 3.36 µM (active) |
| CCCCNC(=O)C1CCC(=O)N1CCc1ccccc1 (configuration not stated) | -10.6 | – |
| Cc1c(C)c2cc3c4c(oc3c(C)c2oc1=O)CCCC4 | -0.836 | – |
| CC(=O)NS(=O)(=O)c1ccc(NC(=S)NC(=O)C(C)(C)C)cc1 | -8.92 | – |
| CCc1nc2c(OCCOc3ccccc3)cccn2c1N(C)C(=O)c1ccc(OC)cc1 | -8.42 | – |
| OCCN1CCN(C(=S)c2ccc(-c3ccccc3)cc2)CC1 | – | 4.74 µM (active) |
| COC(=O)c1ccc2nc(-c3cccc(Br)c3)c(Cc3ccccc3C(F)(F)F)n2c1 | -0.95 | – |
| Cc1cc(C)c(C#N)c(SCc2ccc3c(c2)OCO3)n1 | -1.63 | – |
| CC(C)c1ccc(OCC(O)Cn2cnc3ccccc32)cc1 (configuration not stated) | -4.3 | – |
| Cc1cc(NC(=O)CSc2nnc(-c3ccco3)n2N)no1 | -3.98 | – |

| Structure (SMILES) | max response, negative = inhibition [%] | Potency |
| --- | --- | --- |
| CCCCC(=O)N(C)c1c(CC)nc2c(OCc3ccc(Cl)cc3Cl)cccn12 | -5.31 | – |
| CCN(CC)C(=O)C1=C(C)N(Cc2ccc(F)cc2)C(=O)C(CC(=O)NCc2cccc3ccccc23)C1 (configuration not stated) | -13.9 | – |
| Cc1ccc(N2CCN(C(=O)c3cccs3)CC2)c(C)c1 | -4.91 | – |
| O=C(CN1C(=O)/C(=C\c2ccccc2F)SC1=S)Nc1nc2ccccc2s1 | -28.6 | – |
| COc1ccc(OCc2nnc3n2N=C(c2ccccc2)C(CC(=O)O)S3)cc1 (configuration not stated) | – | 1.5 µM (active) |
| CC(C)c1ccc(NC(=S)NNc2ccc(Cl)c(C(=O)O)c2)cc1 | – | 23.8 µM (active) |
| CCOC(=O)c1c(NC(=O)CSc2cn(CC)c3ccccc23)sc2c1CCC2 | -5.08 | – |
| Cc1cc(C(=O)COC(=O)C2CC2)c(C)n1-c1ccc(F)cc1 | 3.31 | – |
| COc1ccccc1CC1(C)C(=O)Nc2ccc(OC(F)(F)F)cc21 (configuration not stated) | -13.6 | – |
| Cc1ccccc1CN1C(=O)CSCC1(C)C(=O)Nc1c(C)cccc1C (configuration not stated) | -3.6 | – |
| Nc1nc2ncccn2c1-c1ccccc1 | -5.06 | – |
| COc1ccc(NC2CCCN(C(=O)c3ccccc3-c3ncc[nH]3)C2)cc1 (configuration not stated) | -9.12 | – |
| COc1ccc(NC(=O)CSc2ncnc3[nH]ncc23)cc1 | – | 3.77 µM (active) |
| Nc1nc2c(ncn2[C@@H]2O[C@H](CNCc3ccc(OCCCN4CCOCC4)cc3)[C@@H](O)[C@H]2O)c(=O)[nH]1 | -2.1 | – |
| Cc1sc2ccccc2c1CNC[C@H]1O[C@@H](n2ccc(=O)[nH]c2=O)[C@H](O)[C@@H]1O | 2.69 | – |
| C=CCn1c2c(c3ccccc31)CCC2 | -9.68 | – |
| COc1ccc(S(=O)(=O)N(C)C)cc1NC(=O)CSc1ncccn1 | – | 15 µM (active) |
| O=C(C=CC(=O)Nc1ccc(F)cc1F)Nc1ccc(F)cc1F | 0.443 | – |
| COc1ccc(-c2cc(NC=O)c3ncc(-c4cc(OC)c(OC)c(OC)c4)n3c2)c(OC)c1 | -18.1 | – |
| O[C@H]1C[C@H](c2ccc(Cl)cc2)N(Cc2cccs2)C[C@@H]1n1cc(C2CC2)nn1 | -4.6 | – |
| O=C(CSc1nc2[nH]ncc2c(=O)[nH]1)Nc1ccc(F)cc1 | -1.42 | – |
| O=[N+]([O-])c1cccc(C=NN=Cc2ccccc2O)c1 | -3.02 | – |
| COc1ccc(CNC(=O)COC(=O)C2=Cc3ccccc3OC2)cc1 | – | 13.4 µM (active) |

| Structure (SMILES) | max response, negative = inhibition [%] | Potency |
| --- | --- | --- |
| COc1ccccc1NC(=O)[C@H](COCc1ccccc1)NC(=O)OC(C)(C)C | -12.1 | – |
| CC1CC(NC(=S)N(C)C)CC(C)(C)C1 (configuration not stated) | -1.25 | – |
| Cc1ccc(C)c(S(=O)(=O)N2CC(=O)Nc3ccccc32)c1 | – | 23.8 µM (active) |
| CC1(C(=O)NS(=O)(=O)c2ccccc2)CCN1C(=O)C/C=C/c1ccccc1 (configuration not stated) | -21.1 | – |
| Cc1cccc(-c2cnc(C(O)c3cc(C)cc(C)c3)[nH]2)c1 (configuration not stated) | -12 | – |
| COC(=O)[C@@]12C[C@@H](CC(=O)NCc3cccc(C(F)(F)F)c3)C(=O)N(Cc3ccco3)C1=CCC(C)(C)C2 | -2.23 | – |
| CN1CCN(C(=O)Cn2c(C(F)(F)F)nc3ccccc32)CC1 | -6.38 | – |
| Cc1ccc(Cl)c(OCC(=O)N2CCc3ccccc3C2)c1 | -3.49 | – |
| CN1OC[C@@H]2CN(C(=O)c3cccnc3)[C@H](c3ccc(N4CCCCC4)cc3)C[C@@H]21 | -6.62 | – |
| CCCCN(C=O)c1c(CC)nc2c(OCc3ccccc3C(=O)OC)cccn12 | -4.2 | – |
| CCOc1cc(C(=O)OCC(=O)Nc2cccc(C)c2)ccc1OCC(=O)N1CCOCC1 | -7.2 | – |
| Cc1ccc(C(=O)/C=C/Nc2ccc(S(=O)(=O)Nc3onc(C)c3C)cc2)cc1 | -13.9 | – |
| Cc1ccc(-c2cnc(C(O)c3cc(Cl)cc(Cl)c3)[nH]2)cc1 (configuration not stated) | 5.64 | – |
| Cc1cc(C)n(-c2ccc(NC(=O)C3CCCCN3C(=O)c3cccs3)cc2)n1 (configuration not stated) | -7.4 | – |
| O=C(c1ccc(CS(=O)Cc2ccccc2Cl)o1)N1CCN(c2ccccc2)CC1 (configuration not stated) | -18.2 | – |
| O=C(O)c1ccccc1Cc1ccc(F)c2ccccc12 | -10.5 | – |
| CCCCNC(=O)C[C@@H]1C[C@@]2(C(=O)OCC)CCC=C2N(Cc2cccc3ccccc23)C1=O | -0.117 | – |
| COCCNC(=O)CSc1nc(N)c(NC(=O)c2ccco2)c(=O)[nH]1 | -1.47 | – |
| O=[N+]([O-])c1cccc(/C([O-])=C(/C(=S)Nc2ccccc2F)[n+]2ccccc2)c1 | -15 | – |
| COc1cc(C(=O)N2CCN(C3CCC(C)CC3)CC2)cc(OC)c1OC (configuration not stated) | -10 | – |
| O=C(Nc1nccs1)C1CCCN1S(=O)(=O)c1cccc2cccnc12 (configuration not stated) | – | 26.7 µM (active) |
| CCn1c(SCC(=O)Nc2ccc(S(=O)(=O)Nc3onc(C)c3C)cc2)nnc1-c1ccccc1 | 3.27 | – |
| CC(C)C1CCN(C(=O)C2CCC(=O)N(C3CCCCCC3)C2)CC1 (configuration not stated) | 0.565 | – |

| Structure (SMILES) | max response, negative = inhibition [%] | Potency |
| --- | --- | --- |
| Nc1ccc2c(c1)C(O)c1ccc(Cl)cc1-2 (configuration not stated) | -6.61 | – |
| O=C(CSc1n[nH]c(-c2cccnc2)n1)Nc1ccnc2ccccc12 | -8.72 | – |
| CC1Cc2[nH][nH]c(=O)c2C(C2CCCC2)O1 (configuration not stated) | -5.58 | – |
| CC1CCN(C(=S)c2cccc(O)c2)CC1 | – | 18.9 µM (active) |
| CC(C)CCN1CCN(Cc2ccc(C(F)(F)F)cc2)CC1CCO (configuration not stated) | 4.35 | – |
| CCCNC(=O)C1(C)CCCN(C(=O)c2cccc(OC(C)=O)c2C)C1 (configuration not stated) | 2.94 | – |
| CN(C)c1cccc(NC(=O)c2ccc(-c3ccc(F)c(F)c3)c3ccoc23)c1 | -11 | – |
| C[C@H]1CN([C@@H](C)CO)C(=O)c2cc(Br)cnc2O[C@H]1CN(C)S(=O)(=O)c1cccs1 | -9.15 | – |
| COc1ccc(C2CC(c3cccs3)=NN2C(=O)CCC(=O)O)cc1OC (configuration not stated) | – | 23.8 µM (active) |
| Cc1cccc(N2C(=O)c3ccc(C(=O)Nc4cccc(C(=O)O)c4)cc3C2=O)c1 | 2.25 | – |
| CC(=O)Nc1cccc(-c2cc3nc(NCc4cccnc4)n(C)c(=O)c3s2)c1 | -0.405 | – |
| NS(=O)(=O)c1ccc(NC(=S)N2CCCC2)cc1 | -13.8 | – |
| CN(C)C(=O)c1cccc(-c2cnc3c(NC=O)cc(-c4ccc(C(=O)N5CCOCC5)cc4)cn23)c1 | -14.7 | – |
| COc1ccc(C(C)(NC(C)=O)c2nc(-c3ccc(S(C)(=O)=O)cc3)cs2)cc1 (configuration not stated) | 0.405 | – |
| CC(C)Oc1ccc(Cc2n[nH]c(=S)n2Cc2ccccc2)cc1Cl | – | 16.8 µM (active) |
| Cc1[nH]c2ccccc2c1C(=O)CN1CC(C)CC(C)C1 (configuration not stated) | -9.93 | – |
| CCN1CCN(C(c2cccnc2)c2cc(Cl)c3cccnc3c2O)CC1 (configuration not stated) | – | 10.6 µM (active) |
| Cc1ccc(Cl)c(OCC(=O)NN2CCN(C)CC2)c1 | – | 23.8 µM (active) |
| Cc1ccc(-n2c(SCC(=O)Nc3ccc4c(c3)OCO4)nnc2-c2ccccn2)cc1 | -3.49 | – |
| Cc1cc(C)c(NC(=S)N2CCCC2C(=O)O)c(C)c1 (configuration not stated) | – | 6.7 µM (active) |
| Cc1cccc(N2C(=O)CC(SC(N)=Nc3ccccc3)C2=O)c1 (configuration not stated) | – | 23.8 µM (active) |
| Cc1cc(C(=O)OCC(=O)N2C(C)CCCC2C)c2ccccc2n1 (configuration not stated) | -9.12 | – |
| C=CCn1c(SCc2cccc(F)c2)nc2cc(C(=O)N3CCC(C(N)=O)CC3)ccc2c1=O | -5.4 | – |
